According to PubChem BioAssay (EPA / NIEHS):
Inconclusive results are not listed. Calls of active or inactive are those of the source. How the source made its calls, unless noted: active means hit-call score of the fitted dose curve at least 0.9, where 1 is the maximum; inactive means score below 0.9.

Columns and labels:
[1] = CCTE_Deisenroth_AIME_384WELL_CTox_Inactive: Cytotoxicity Assessment (CTOX) in CCTE's 384-well Estrogen Receptor Transactivation Assay without AIME metabolic competence (metabolism negative), Deisenroth Lab (AID 2284039; active means hit-call score of the fitted dose curve at least 0.9, where 1 is the maximum;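 further: cell viability via live-cell protease substrate cleaved to fluorescent probe; cells exposed 24 h to medium preincubated 2 h with alginate-water beads without S9; loss of fluorescence signal means loss of viability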)
In short: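 Fluorescent protease-substrate viability readout after 24 h exposure of VM7Luc4E2 cells to conditioned medium. Chemicals (0.002–200 uM) first sat 2 h over alginate-water beads, no S9. Data fitted bidirectionally, loss of signal meaning viability loss.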

[2] = biological target: Estrogen receptor (Homo sapiens) (UniProt P03372); assay: CCTE_Deisenroth_AIME_384WELL_LUC_Shift: CCTE's 384-well Estrogen Receptor Transactivation Assay with AIME metabolic competence data shift (ERTA luciferase; difference in metabolism positive and negative), Deisenroth Lab (AID 2284041);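 further: shift is response with S9 minus without S9 so positive means metabolism raised ER signal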
In short: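 Here, parent compounds undergo 2 h phase I metabolism by PB/BNF-induced rat S9 before 24 h transactivation in VM7Luc4E2 cells; the curve models S9-positive minus S9-negative response over a 10-point series.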

[3] = CCTE_Shafer_MEA_dev_active_electrodes_number: CCTE's Neural Network Formation Assay for Number of Active Electrodes, Shafer Lab (AID 2284040; active means hit-call score of the fitted dose curve at least 0.9, where 1 is the maximum)
In short: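 Rat cortical primary cultures, 1.5 x 10^5 cells/well, PEI-coated MEA, laminin drop. Continuous exposure DIV 0–12; full media/compound change DIV 5, 9. Readout: electrodes with mean firing ≥5 spikes/min; AUC across days; loss vs DMSO.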

[4] = CCTE_Shafer_MEA_dev_burst_rate: CCTE's Neural Network Formation Assay for Burst Rate, Shafer Lab (AID 2284042)
In short: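 Exposure ran continuously over 12 days of network development in rat cortical cultures, with compound refreshed during full media changes on DIV 5 and 9. Single-electrode bursts per recording time, well-mean over active electrodes, trapezoidal AUC across days 5–12, fitted downward relative to DMSO.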

[5] = CCTE_Shafer_MEA_dev_bursting_electrodes_number: CCTE's Neural Network Formation Assay for Number of Bursting Electrodes, Shafer Lab (AID 2284043; active means hit-call score of the fitted dose curve at least 0.9, where 1 is the maximum;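 on AC50: potency is for loss of bursting electrodes relative to DMSO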)
In short: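 Primary rat cortical neurons were cultured on PEI-coated 48-well MEA plates (16 electrodes/well) and exposed from plating through day 12, with compound renewed at feeds on DIV 5 and 9. Electrodes bursting ≥1 per 2 min were counted on DIV 5, 7, 9, 12; trapezoidal AUC taken.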

[6] = CCTE_Shafer_MEA_dev_per_burst_interspike_interval: CCTE's Neural Network Formation Assay for Burst Interspike Interval, Shafer Lab (AID 2284044);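 further: mean spike spacing inside bursts as AUC over recordings on days 5 7 9 12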
In short: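 Rat cortical primary cultures, 16 electrodes/well; compound from plating, renewed with full media change DIV 5 and 9. Spikes via adaptive detector; per-burst ISI well-mean over active bursting electrodes; AUC of DIV 5/7/9/12 recordings; loss-direction fit vs DMSO.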

[7] = CCTE_Shafer_MEA_dev_burst_duration_mean: CCTE's Neural Network Formation Assay for Mean Burst Duration, Shafer Lab (AID 2284045)
In short: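 Primary rat cortical neurons on PEI-coated 16-electrode MEA wells, exposed from plating through day 12 with compound renewed at DIV 5 and 9; spontaneous activity recorded days 5, 7, 9, 12. Well-mean burst duration collapsed as trapezoidal AUC, fitted for loss versus DMSO.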

[8] = CCTE_Shafer_MEA_dev_interburst_interval_mean: CCTE's Neural Network Formation Assay for Mean Interburst Interval, Shafer Lab (AID 2284046);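 further: well-mean interburst interval of bursting electrodes as AUC over four recording days; curve fitted for decrease in interburst interval relative to DMSO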
In short: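 Primary rat cortical neurons on PEI-coated 48-well MEA plates (laminin added with cells at plating) (16 electrodes/well), exposed from plating day 0 with renewal at DIV 5 and 9. Mean inter-burst interval averaged over bursting electrodes, AUC across days 5, 7, 9, 12; DMSO baseline.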

[9] = CCTE_Shafer_MEA_dev_inter_network_spike_interval_mean: CCTE's Neural Network Formation Assay for Mean Inter-network Spike Interval, Shafer Lab (AID 2284047)
In short: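 Mean time between consecutive network-spike peaks, recorded extracellularly (adaptive spike detection) on DIV 5, 7, 9 and 12, summarized as trapezoidal AUC. Rat cortical cultures on MEAs dosed continuously days 0–12, re-dosed at feeds; loss-of-signal fit relative to DMSO.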

[10] = CCTE_Shafer_MEA_dev_network_spike_number: CCTE's Neural Network Formation Assay for Number of Network Spikes, Shafer Lab (AID 2284048);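 further: synchronized bursts across electrodes counted on days 5 7 9 12 and integrated as AUC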
In short: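 Primary rat cortical neurons were seeded at 1.5 x 10^5 cells/well on PEI-coated 16-electrode MEA wells with laminin, exposed from plating day 0, compound renewed at DIV 5 and 9. Network spikes were recorded on days 5, 7, 9, 12 and summarized as trapezoidal AUC versus DMSO.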

[11] = CCTE_Shafer_MEA_dev_network_spike_peak: CCTE's Neural Network Formation Assay for Mean Number of Electrodes in Network Spike, Shafer Lab (AID 2284049);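 on AC50: fitted for loss of signal meaning fewer electrodes in network spikes than DMSO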
In short: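 Continuous 12-day exposure of rat cortical cultures, starting at plating, on MEA plates. Endpoint: electrodes participating in network-spike peaks, AUC across DIV 5–12, DMSO as negative control.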

[12] = CCTE_Shafer_MEA_dev_spike_duration_mean: CCTE's Neural Network Formation Assay for Mean Spike Duration, Shafer Lab (AID 2284051);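 further: mean network spike duration pooled as area under curve over DIV 5 to 12 recordings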
In short: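 Spontaneous activity was recorded on days 5, 7, 9 and 12 from rat cortical cultures grown on microelectrode arrays and dosed continuously from day 0, with media and compound renewed after the DIV 5 and 9 recordings. Network-spike duration was collapsed by area under the curve.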

[13] = CCTE_Shafer_MEA_dev_network_spike_duration_std: CCTE's Neural Network Formation Assay for Standard Deviation of Network Spike Duration, Shafer Lab (AID 2284052);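 further: hits are decreases in network spike duration SD versus DMSO vehicle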
In short: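 Network spike duration variability was collapsed across recordings on days 5, 7, 9 and 12 by trapezoidal area-under-curve and fitted downward against DMSO. Cultures were rat cortical neurons on PEI-coated MEA plates, dosed continuously from plating, refed with compound DIV 5/9.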

[14] = CCTE_Shafer_MEA_dev_per_network_spike_spike_number_mean: CCTE's Neural Network Formation Assay for Mean Number of Spikes in a Network Spike, Shafer Lab (AID 2284053)
In short: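 Mean spike count within each network spike, taken in a 0.05 s window at its peak, was recorded on days 5, 7, 9 and 12 and integrated as trapezoidal area under the curve. Rat cortical cultures on MEA plates received continuous compound from day 0, refreshed at medium changes on DIV 5 and 9.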

[15] = CCTE_Shafer_MEA_dev_per_network_spike_spike_percent: CCTE's Neural Network Formation Assay for Percent of Spikes in a Network Spike, Shafer Lab (AID 2284054)
In short: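 Primary rat cortical neurons on 16-electrode MEA wells (PEI-coated, laminin at plating), exposed from day 0 with renewal at DIV 5 and 9; spikes within 0.05 s of network-spike peaks over total spikes, AUC across days 5, 7, 9, 12.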

[16] = UKN5_HCS_SBAD2_cell_viability: Viability Assessment in the University of Konstanz (UKN) Leist Lab Neurite Outgrowth Assay in human iPSC-derived immature Dorsal Root Ganglia Neurons (UKN5) (AID 2284056)
In short: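 iPSC-derived immature peripheral neurons (SBAD2) seeded on Matrigel with CHIR99021, SU5402 and DAPT, dosed 1 h later for 24 h. Viability from Hoechst H-33342 and calcein-AM live staining, high-content imaging; bidirectional fit versus DMSO.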

[17] = CCTE_Shafer_MEA_dev_LDH: CCTE's Lactate Dehydrogenase Assay for Cytotoxicity in the Neural Network Formation Assay, Shafer Lab (AID 2284068; active means hit-call score of the fitted dose curve at least 0.9, where 1 is the maximum;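 further: exposure for twelve days from plating with re-dosing on DIV 5 and 9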)
In short: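 Primary rat cortical neurons were cultured on PEI-coated MEA plates and exposed from plating through day 12, with compound renewed at medium changes on DIV 5 and 9. LDH activity was read spectrophotometrically; loss of signal versus DMSO indicates reduced viability.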

DIO2 (gene 1734) = assay: CCTE_GLTED_hDIO2: CCTE's human Deiodinase 2 (DIO2) Inhibition Assay, Great Lakes Toxicology and Ecology Division (GLTED) Lab (AID 2284050; active means hit-call score of the fitted dose curve at least 0.9, where 1 is the maximum)
In short: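 In this cell-free test, chemicals are exposed to human deiodinase type 2 for 3 hours. Released iodide is determined spectrophotometrically via the Sandell-Kolthoff method, and signal loss relative to DMSO is fitted.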

DIO3 (gene 1735) = assay: CCTE_GLTED_hDIO3: CCTE's human Deiodinase 3 (DIO3) Inhibition Assay, Great Lakes Toxicology and Ecology Division (GLTED) Lab (AID 2284055; active means hit-call score of the fitted dose curve at least 0.9, where 1 is the maximum;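 further: potency is for inhibition seen as loss of released iodide signal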)
In short: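 Enzyme activity is tracked as iodide release from substrate by recombinant human DIO3 over 3 h with chemical present. A second Sandell-Kolthoff step converts iodide to an absorbance signal, fitted relative to DMSO.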

Measured: AC50

Sequence of Estrogen receptor (Homo sapiens) (P03372 whole entry, looked up): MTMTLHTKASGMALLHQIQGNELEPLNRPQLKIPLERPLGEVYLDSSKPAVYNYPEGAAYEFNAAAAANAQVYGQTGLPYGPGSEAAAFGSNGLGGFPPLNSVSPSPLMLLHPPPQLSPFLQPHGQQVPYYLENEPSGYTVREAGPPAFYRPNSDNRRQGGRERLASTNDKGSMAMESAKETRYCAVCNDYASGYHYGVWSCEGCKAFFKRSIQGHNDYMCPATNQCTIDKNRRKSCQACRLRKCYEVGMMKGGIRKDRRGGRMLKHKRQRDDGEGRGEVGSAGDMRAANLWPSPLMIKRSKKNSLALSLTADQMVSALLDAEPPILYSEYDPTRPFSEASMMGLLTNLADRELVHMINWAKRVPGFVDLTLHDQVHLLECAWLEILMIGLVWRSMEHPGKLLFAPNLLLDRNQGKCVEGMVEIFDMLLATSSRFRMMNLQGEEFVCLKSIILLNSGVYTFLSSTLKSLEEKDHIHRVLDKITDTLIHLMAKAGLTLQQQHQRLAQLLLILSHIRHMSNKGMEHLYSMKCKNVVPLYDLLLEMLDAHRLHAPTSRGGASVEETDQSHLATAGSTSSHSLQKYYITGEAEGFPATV

CN(C)C(=O)Nc1ccccc1
inactive: [1] | [2]

CCCCOCCOCCO
inactive: [1] | [2]

CC(CCO)CC(C)(C)C (stereo unspecified)
inactive: [1] | [2]

CC(C)Cc1ccc(C(C)C(=O)O)cc1 (stereo unspecified)
inactive: [3] | [4] | [6] | [7] | [9] | [10] | [12] | [13] | [14] | [16]
active: [5] 2.98 µM | [8] 0.962 µM | [11] 15 µM | [15] 15 µM | [17] 15 µM

CCCCC(CC)COC(=O)COc1ccc(Cl)cc1C (stereo unspecified)
inactive: [3] | [4] | [5] | [6] | [7] | [8] | [9] | [10] | [11] | [12] | [13] | [14] | [15]

CC(C)C(=O)c1ccccc1
inactive: [1] | [2]

Cc1cccc(O)c1
inactive: [1] | [2]

N#CCCNCCC#N
inactive: [3] | [4] | [5] | [6] | [7] | [8] | [9] | [10] | [11] | [12] | [13] | [14] | [15] | [17]

CC(=O)OC/C=C(C)/C=C/C=C(C)/C=C/C1=C(C)CCCC1(C)C
active: DIO2 (gene 1734) 52.6 µM | DIO3 (gene 1735) 37.8 µM
inactive: [1] | [2]

C=CC(C)CCCC(C)(C)O (stereo unspecified)
inactive: [1] | [2]

C#C[C@]1(O)CC[C@H]2[C@@H]3CCc4cc(O)ccc4[C@H]3CC[C@@]21C
active: [1] 93.7 µM

OC[C@H]1O[C@@H](O[C@H]2[C@H](O)[C@@H](O)[C@H](O)O[C@@H]2CO)[C@H](O)[C@@H](O)[C@H]1O
inactive: [1] | [2]

CCCCCCCCCCCCN1CCOCC1
inactive: [1] | [2]

CCCC[N+](C)(CCCC)CCCC
inactive: [1] | [2]

c1ccc2scnc2c1
inactive: [3] | [2] | [4] | [6] | [7] | [8] | [9] | [10] | [11] | [12] | [13] | [14] | [15] | [17]

CC(C)N(c1ccccc1)C(C)C
inactive: [1] | [2]
